Measurements published in PubChem BioAssay AID1626 (SRMLSC, 2009).
Screen size: about 220,000 compounds; about 2,000 (0.91%) were called active. Another 2% or so got no clear call; they are omitted. Only a sample is shown. Potency and affinity values are given separately. Values without a mark were called inactive. No stated cut-off is given here; in the data, inconclusive means inhibition above about 80% without an active follow-up result; inactive means below that; test concentration not stated here.

Test: M. tuberculosis H37Rv growth inhibitors, H37Rv strain (AID 1626);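 further: bacteria incubated seven days before Alamar blue readout; 0% = bacteria only wells and 100% = bacteria with antibiotic wells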
Settings: active compounds read high, concentration not given here

SMILES | inhibition
COCCCNC(=O)CSc1nc2sc(C(=O)OC)c(C)c2c(=O)n1N | 7.98%
CN(C)C(=O)Cn1c(SCC(=O)N2CCCc3ccccc32)nc2ccccc21 | -5.91%
Cc1ccc(OCc2nc3c4c(ncn3n2)-c2ccccc2CC42CCCC2)cc1 | -1.61%
COc1ccc2c(c1)CCC/C2=N/OC(=O)c1ccccc1OC | 10.5%
CCCSc1nc2c(=O)[nH][nH]c(=O)c2n1Cc1ccccc1 | -2.99%
CCOC(=O)CSc1nnc(-c2ccccc2OC)o1 | 10.6%
O=C(Nc1ccccc1-c1nnc(SCc2ccccc2)o1)c1ccccc1 | 8.97%
COC(=O)CSc1nnc(-c2ccccc2OC)o1 | 1.84%
COc1ccc(-c2nnc(SCC(=O)N3CCCCC3)o2)c(OC)c1 | 3.89%
O=C(CSc1nnc(-c2ccccc2NC(=O)c2ccccc2)o1)OC1CCCCC1 | 61.5%
CCOC(=O)N1CCN(C(=O)CSc2nnc(-c3cc(OC)ccc3OC)o2)CC1 | 17.1%
C#CCNC(=O)C1=C[C@@H](C)[C@H](CCCO)[C@@H](OCC)O1 | -2.73%
O=C(CCn1[nH]c(=O)c2ccccc2c1=O)NCCO | -2.07%
COc1cccc(-c2nc(-c3ccc(NC(=O)c4ccncc4)cc3)no2)c1 | 7.98%
CC1(C)OC(=O)C(=NNc2ccc(Br)cc2)C(=O)O1 | 76.6%
O=C1c2ccccc2C(=O)N1CCCCN(C(=O)c1cccc([N+](=O)[O-])c1)c1ccc(Cl)cc1 | -4.65%
O=C1c2ccccc2C(=O)N1CCCCN(C(=O)c1ccc([N+](=O)[O-])cc1)c1ccc(Cl)cc1 | -7.62%
CCOC(=O)C1(CCOc2ccccc2)CCN(Cc2ccc3c(c2)OCCO3)CC1 | -3.31%
O=c1[nH]c(=O)n(CCOc2ccc(Cl)cc2)cc1Br | -3.97%
COCCNC(=S)N1CCC(c2nc(-c3ccc(F)cc3)no2)CC1 | -1.41%
CC1=Nc2ccccc2/C1=C/c1sc(=S)n(-c2cccc(C(=O)O)c2)c1O | 4.52%
CC1=Nc2ccccc2/C1=C/c1sc(=O)n(CC(=O)N2CCCC2)c1O | -8.48%
CC(C)CN(CCC(=O)O)CC(C)C | -0.69%
CCOC(=O)c1cnc(-n2cc(C)cn2)nc1NCc1ccc2c(c1)OCO2 | 59.5%

SMILES | inhibition
CCOC(=O)c1cnc(-n2nc(C)cc2C)nc1NCCO | 4.03%
CCOC(=O)c1cnc(-n2nc(C)cc2C)nc1Oc1ccccc1F | -2.19%
CCOC(=O)c1cnc(-n2nc(C)cc2C)nc1Nc1ccccc1OC | 25.4%
CCOC(=O)c1cnc(-n2nc(C)cc2C)nc1N1CC(C)OC(C)C1 (stereo unspecified) | -1.14%
CCOC(=O)c1ccc(NCc2ccc3c(c2)OCO3)cc1 | 7.94%
O=C(Cn1c(=O)n(-c2ccccc2)c(=O)c2oc3ccccc3c21)Nc1ccccc1 | -0.16%
O=C1CC(=O)CC(c2ccccc2Cl)C1 | -8.51%
CCO[C@H]1OC(C(=O)O)=C[C@@H](C(C)(C)C)[C@@H]1CCCO | -7.81%
NS(=O)(=O)c1ccc(C(=O)Nc2ccc(-c3nc4cccnc4s3)cc2)cc1 | 9.76%
Cc1cc(C)c2c3c(cn2n1)c(=O)n(C)c(=O)n3C | 4.42%
O=C(CCCSc1nc2ccccc2[nH]1)NCc1ccccc1Cl | -0.81%
Cc1cc2nc(CCl)cc(=O)n2[nH]1 | 2.54%
COCCn1cnc2c1c(=O)n(CC(=O)OCC#N)c(=O)n2Cc1ccccc1 | 1.32%
O=C(c1ccccc1)N1CCN(c2ccc([N+](=O)[O-])c(NCC3CCCO3)c2)CC1 (stereo unspecified) | 3.59%
O=C(COc1ccccc1)NC1CCCc2ccccc21 (stereo unspecified) | -1.62%
O=C(O)CSCC(=O)NC1CCCc2ccccc21 (stereo unspecified) | 0.52%
Cc1cc(/C=C2/NC(=O)N(Cc3ccccc3F)C2=O)c(C)n1C(C)C | 7.35%
Cc1nn(C(=O)c2cccc([N+](=O)[O-])c2)c(C)c1Sc1ccccc1 | 0.41%
Cc1ccc(OCc2nnc(SCC(=O)c3cccc([N+](=O)[O-])c3)n2C)cc1 | 3.44%
COc1ccc(NC(=O)C2CCC(N3C(=O)C4C5C=CC(C5)C4C3=O)CC2)cc1 (stereo unspecified) | -14.2%
O=C(COc1ccc(Cl)cc1)NCc1ccncc1 | 0.93%
O=C(O)COCC(=O)Nc1ccc2c(c1)CCC2 | -2.88%
O=C(COc1cc(Cl)ccc1Cl)Nc1ccc2c(c1)CCC2 | 3.53%
CC(=O)c1ccc(NC(=O)COc2ccc3c(c2)OCO3)cc1 | 14%

SMILES | inhibition
O=C(COc1ccc(-n2ccnc2)cc1)Nc1cccc(Cl)c1 | 3.18%
O=C(COc1ccc2c(c1)CCC2)NCc1ccc(Cl)cc1 | 13.4%
O=C(COc1ccc2ccccc2c1)Nc1ccc(Cc2ccncc2)cc1 | 11.6%
COc1cc(NC(=O)COc2ccc(-n3ccnc3)cc2)cc(OC)c1 | 54.1%
Cc1ccc(/C=N/n2c(C)n[nH]c2=S)o1 | -0.73%
Cn1c(SCc2nc3ccccc3[nH]2)nnc1-c1cccnc1 | -8.31%
Brc1ccccc1-n1nnc(-c2ccnc3ccccc23)n1 | -5.72%
COc1ccc(OCC(=O)Nc2cccc(OC)c2)cc1 | 0.47%
COC(=O)COc1cccc(NC(=O)c2ccccc2)c1 | 10.8%
O=C(COc1cccc(Cl)c1Cl)Nc1ccc2c(c1)CCC2 | -7.06%
O=C(COc1ccc2c(c1)CCC2)NCc1cccc(Cl)c1 | 13.9%
O=C(COC(=O)c1cncc(Br)c1)Nc1ccc2c(c1)OCO2 | 2.32%
O=C(COC(=O)c1ccc(F)cc1F)Nc1ccc2[nH]c(=O)[nH]c2c1 | 0.74%
CCCC(=O)Nc1ccc2oc(-c3ccncc3)nc2c1 | 0.51%
Cc1c(Cl)cccc1NC(=O)Cn1c(-c2ccc(F)cc2)noc1=O | -3.42%
Cc1c(O)c(S(=O)(=O)c2ccccc2)c(=O)n(-c2ccccc2)c1-c1ccccc1 | -1.42%
NNC(=S)Nc1ccc(S(=O)(=O)N2CCOCC2)cc1 | -8.51%
CCCOc1ccc(C(=O)Nc2nc(C)c(Cc3ccc4c(c3)OCO4)s2)cc1 | 2.21%
Cc1nc(NC(=O)c2ccc(Cl)cc2)sc1Cc1ccc2c(c1)OCO2 | -0.23%
COc1cccc(C(=O)N(Cc2nc(-c3ccc(C)cc3)no2)C(C)C)c1 | -3.98%
COc1cc(/C=C/C(=O)OCC(=O)NC(=O)NC(C)C)cc(S(=O)(=O)N2CCc3ccccc32)c1OC | 3.06%
Cc1ccccc1CSCCNC(=O)Nc1ccccc1 | -0.63%
Cc1c2c(nc3ccccc13)CCC(C(C)(C)C)C2 (stereo unspecified) | 6.35%
Cc1c2c(nc3ccccc13)OCC2 | -16.5%

SMILES | inhibition
CCc1cccc(NC(=O)Cc2ccc([N+](=O)[O-])cc2)c1 | 58.6%
Nc1c(C(=O)O)cnn1-c1ccc([N+](=O)[O-])cc1 | -2.22%
O=C(Cc1ccc([N+](=O)[O-])cc1)Nc1ccc(Cl)cc1 | 3.56%
O=C(Nc1ccc([N+](=O)[O-])cc1)Nc1ccc(Cl)cc1F | 9.88%
O=C(c1ccc(F)cc1)N1CCN(C2CCC(c3ccccc3)CC2)CC1 (stereo unspecified) | 5.5%
CCOC(=O)c1ccc(NC(=O)CSc2nc(NC(=O)c3ccccc3)c3c(C)c(C)oc3n2)cc1 | 9.26%
COc1cc(CCN2C(=O)N[C@@H](CCc3ccccc3)C(C(C)=O)=C2C)cc(OC)c1OC | -6.61%
OCc1ccc(O)c2ncccc12 | 1.86%
Oc1ccc(CN2CCN(Cc3ccccc3)CC2)c2cccnc12 | -2.63%
O=C(N/N=C/c1ccc(O)c2ncccc12)c1cccc(Br)c1 | -4.1%
COCc1cc(CN2CCCC2)c(O)c2ncccc12 | -1.29%
CC(C)COCc1ccc(O)c2ncccc12 | 47.1%
Oc1ccc(F)c2cccnc12 | 44.5%
CC(C)CC(c1nnnn1CC1CCCO1)N1CCN(Cc2ccc3c(c2)OCO3)CC1 (stereo unspecified) | 0.16%
CCN1C/C(=C/c2sccc2C)c2nc3ccccc3c(C(=O)O)c2C1 | -0.78%
Nc1nnnn1CC(=O)N/N=C/c1cc([N+](=O)[O-])ccc1Cl | -0.24%
Cc1ccc(C(=O)COC(=O)CN2C(=O)C3C4CCC(C4)C3C2=O)cc1[N+](=O)[O-] (stereo unspecified) | 19.5%
Cc1ccc(CNC(=O)c2ccc(Cn3nc(C)c(Cl)c3C)o2)cc1 | 2.97%
COc1ccc(NC(=O)CCN2CCOCC2)c(OC)c1 | -3.47%
COc1ccc(-c2nc3ccccc3c(=O)n2CCOc2ccccc2C)cc1 | 0.63%
CC(C)c1cc(C(=O)O)c2ccccc2n1 | -2.96%
Brc1ccc(-c2cn3c(n2)CCc2ccc4cccnc4c2-3)cc1 | -2.02%
COc1ccc(-n2c(-c3ccc(Br)cc3)c[n+]3c2CCC3)cc1 | 2.38%
COc1cc(/C=N/NC(=O)COc2cc(C)cc(C)c2)ccc1OS(=O)(=O)c1ccc(C)cc1 | 10.7%
